In the library only some 7.9% were active in any assay of this set; here they are far more common.
MARV entry inh: inhibitors of Marburg virus binding or cell entry | Potency, µM (doses to about 37.8 µM), usual class: inhibitors | AID 540276 | Marburg virus pseudotyped entry inhibition, cell reporter | 300,000 compounds, 1.8% hits; calls by dose curve; tested in HEK293 cells
FMDV inh: antivirals against foot and mouth disease virus | FMDV antiviral cell-based qHTS | Potency, µM (titrated, usually from 57.9 µM), hits mostly inhibitors | 410,000 compounds, 1.2% hits | AID 1159524; calls by dose curve; tested in HEK293T cells; also: read-out not given here; nearly all actives have a fitted effect of over 45% in size
LASV entry inh: Lassa virus entry inhibition; 300,000 compounds, 1.2% hits; Potency, µM (top dose mostly 37.9 µM), usual class: inhibitors; AID 540256; Lassa virus pseudotype entry inhibition, cell reporter; calls by dose curve; tested in HEK293 cells; also: nearly all actives have a fitted effect of over 50% in size
HCMV antiviral: blocks human cytomegalovirus replication | HFF cells, HCMV-luciferase reporter, 72 h; active compounds read low | activity change, negative = inhibition, % at 57.5 µM | 410,000 compounds, 4.5% hits | AID 1259415; in the data active = activity change below about -60%; inconclusive = no clear call, values can overlap the other calls; inactive = above about -39%
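HFF cells seeded 16 h at 37C, treated with compounds, infected with luciferase-reporter HCMV at MOI 1 PFU/cell; luciferase read at 72 h post infection, normalized to buffer-only and Salinomycin controls.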
HCV inhibitor: blocks hepatitis C virus; Huh7.5.1 HCVcc-Cre infection, luciferase reporter, 44 h; Potency, µM (series often up to 41.8 µM), actives largely listed as inhibitors; 340,000 compounds, 3.4% hits; active = well fitted inhibition curve with a large enough effect; inconclusive = small, poorly fitted or top-dose-only effect, or another doubt; inactive = no such curve, though single readings can be large or run the other way
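Infectious HCV cell culture screen: compound-treated cells (1,000/well, pre-plated 4 h) are infected with HCVcc-Cre at roughly 0.5 moi and grown 44 h. Infection is quantified by luciferase signal after 15 min substrate incubation at room temperature.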
Hits are given with their value; i = inactive; ? = inconclusive; nt = no result given.

SMILES | MARV entry inh | FMDV inh | LASV entry inh | HCMV antiviral | HCV inhibitor
COc1ccc(Cn2c(=O)c3oc4ccccc4c3n(Cc3cccc(C(F)(F)F)c3)c2=O)cc1 | nt | i | i | i | nt
Cc1ccc(CC(NC(=O)c2ccccc2)C(=O)N2CCCC2C(=O)O)cc1 (stereo not drawn) | i | i | i | -107.1 | i
Nc1cccc(C(=O)OCC(=O)Nc2cccc3c2C(=O)c2ccccc2C3=O)c1 | ? | i | ? | i | i
N#C/C(=C/c1ccc(-c2ccc(S(N)(=O)=O)cc2)o1)c1nc2ccccc2s1 | ? | i | ? | ? | 4.5µM
O=C(CSC1=Nc2ccccc2N=C(c2ccc(F)cc2)C1)Nc1ccc(Cl)cc1 | nt | i | ? | i | nt
COc1ccc(C(=O)/C=C/c2ccc(O)cc2)c(O)c1C/C=C(\C)CCC=C(C)C | nt | ? | nt | -105 | ?
CC(C)Cn1c(=O)c2ccccc2n2c(CCC(=O)NCc3ccc(Cl)cc3)nnc12 | i | i | nt | i | nt
COc1ccc(-c2cc(C)no2)cc1S(=O)(=O)N1CC(C)Oc2ccccc21 (stereo not drawn) | nt | i | ? | i | nt
Cc1ccc(NC(=O)CCn2cnc3ccccc3c2=O)cc1 | i | i | ? | i | i
COc1ccccc1OCCOCCN1CCCC1 | nt | i | nt | i | i
O=C(Cn1ccn(-c2ccc(F)c(F)c2)c(=O)c1=O)NCc1ccccc1 | nt | i | i | i | nt
N#CC(=C(O)COC(=O)Cc1c[nH]c2ccccc12)c1nc2ccccc2[nH]1 | i | i | i | i | i
COc1ccccc1CNC(=O)Cn1c(=O)oc2cc(S(=O)(=O)NCc3ccccc3)ccc21 | nt | i | ? | ? | nt
Cc1ccc(S(=O)(=O)c2nc(S(C)(=O)=O)sc2N2CCCCC2C)cc1 (stereo not drawn) | nt | i | nt | -75 | i
CC(C)(C)c1ccc(-c2nc(-c3ccncc3)no2)cc1 | ? | ? | ? | -70 | i
CC(=O)c1cccc(NS(=O)(=O)c2cc3c(cc2C)n(C)c(=O)c(=O)n3C)c1 | nt | i | i | i | nt
CCCCOC(OCCCC)C(O)CSc1ccc2ccccc2c1 (stereo not drawn) | i | nt | nt | nt | nt
O=C(CSc1ccc2ccccc2c1)N1CCN(c2ccc(O)cc2)CC1 | nt | i | nt | -77.5 | i
COCCNC(=O)CN1C(=O)c2cccnc2Sc2ccccc21 | nt | i | i | i | nt
COc1ccc2c(c1)CC/C=C(/C)CC(CO)O2 (stereo not drawn) | nt | nt | nt | i | nt
COc1cc(C(=O)Nc2sc3c(c2C#N)CCCC3)c(Br)c(OC)c1OC | nt | i | i | i | nt
CN(Cc1ccco1)C(=O)c1cc(NC(=O)C2CCC2)c2c(c1)nc(-c1ccncc1)n2C | nt | i | nt | nt | nt
O=c1c(-c2ccc(Cl)cc2)c(C(F)(F)F)oc2c(CN3CCCCC3)c(O)ccc12 | i | i | i | i | nt
CCCCCCCCCCCCCCCC(=O)Nc1ccn(C2OC(CO)C(O)C2O)c(=O)n1 (stereo not drawn) | ? | i | i | -98 | i
Cc1ccc(-c2ccc(C#N)c(=O)n2CC(=O)N(C)C)cc1 | i | i | i | -70.0 | i
SMILES | MARV entry inh | FMDV inh | LASV entry inh | HCMV antiviral | HCV inhibitor
O=C(CSc1ccc(Cl)cc1)Nc1cc(-c2nc3ncccc3o2)ccc1Cl | nt | nt | nt | i | i
CN(C)c1ccc(C(=O)Nc2ccc(O)c3c(=O)cc(-c4ccccc4Cl)oc23)cc1 | nt | i | nt | i | 31.6µM
O=C(Nc1cccc(C(F)(F)F)c1)C1CCCCC1 | i | i | i | i | i
O=C(c1ccc(F)cc1F)N1CCCC(c2nc(-c3ccc(F)cc3)no2)C1 (stereo not drawn) | i | i | ? | i | 11µM
COc1cccc(C2CNC3(CCCC(C)C3)c3[nH]c4ccccc4c32)c1OC (stereo not drawn) | nt | i | nt | -65 | i
CCC(c1nnnn1Cc1ccc(F)cc1)N1CCN(C2CCCCC2)CC1 (stereo not drawn) | 13µM | ? | ? | i | i
COc1ccc(CCNC(=O)c2cc3n(n2)CCCN(Cc2ccc(C)cc2)C3=O)cc1OC | nt | ? | i | i | nt
Cc1ccc(NCC(=O)N/N=C\c2ccc[nH]2)cc1 | 3.2µM | i | ? | i | 14µM
COc1ccccc1-c1cc(-c2ccccc2)nc(SC(C(N)=O)c2ccccc2)c1C#N (stereo not drawn) | 14.6µM | i | ? | ? | ?
COc1ccc(-n2nnnc2C2CCN(S(=O)(=O)c3ccc(NC(C)=O)cc3)CC2)cc1 | i | ? | i | ? | nt
COc1cccc2c1NC1(c3ccccc3)c3ccccc3-n3nncc3CN1C2=O (stereo not drawn) | nt | nt | nt | i | nt
CC(=O)Oc1ccc2ccccc2c1C(NC(=O)Cc1ccccc1)c1ccc(Cl)cc1 (stereo not drawn) | ? | ? | i | i | 10µM
CCOC(=O)c1cccn1C1C(=O)N(C)c2c(F)cccc21 (stereo not drawn) | nt | nt | nt | i | nt
COc1cc(OC)cc(C(=O)NC(=S)NNC(=O)[C@H]2C[C@@H]2c2ccccc2)c1 | i | i | 3.2µM | i | i
COc1ccc(C)cc1-n1nnnc1SCn1nnc2ccccc2c1=O | i | i | ? | -80.0 | ?
COc1cccc(Nc2nc(C(N)Cc3ccc(C(F)(F)F)cc3)cs2)n1 (stereo not drawn) | nt | i | nt | -90.4 | nt
COc1cc(CN2CCCC(C(=O)c3ccccc3SC)C2)cc(OC)c1 (stereo not drawn) | nt | i | nt | i | 11µM
COc1cccc(O[C@H]2C=C[C@@H](c3ccccc3)O[C@H]2CO)c1 | i | nt | nt | nt | nt
Cc1csc2ncnc(N3CCN(C(=O)Nc4ccc(OC(F)(F)F)cc4)CC3)c12 | nt | 17.8µM | nt | -63.6 | 7.94µM
CN1OC(C)(CC(=O)Nc2ccccc2)N=C1c1ccc(Br)cc1 (stereo not drawn) | nt | nt | nt | i | nt
Cc1ccc(NC(=O)Nc2cccnc2)cc1NC(=O)Nc1cccnc1 | nt | ? | nt | ? | 11µM
CCOc1ccc(C(C)NC(=S)NCc2ccc(Cl)cc2)cc1 (stereo not drawn) | nt | i | nt | -74.1 | ?
Oc1ccccc1-c1nc(NCCN2CCOCC2)c2ccccc2n1 | i | ? | i | i | 7.1µM
CC(C)CSc1ccccc1NC(=O)c1sc2nc(-c3ccncc3)ccc2c1N | i | i | i | i | nt
CCOC(=O)c1c(C)n(-c2ccc(C)cc2)c2c(CC(C)=O)c(Br)c(OC)c(O)c12 | i | i | i | i | i
SMILES | MARV entry inh | FMDV inh | LASV entry inh | HCMV antiviral | HCV inhibitor
CCOc1ccc(N2CC(C(=O)Nc3ccc4c(c3)OCO4)CC2=O)cc1 (stereo not drawn) | ? | i | nt | -64 | i
COc1ccccc1C(=O)Nc1ccc(OCc2cc(=O)n3ccsc3n2)cc1 | i | i | i | i | nt
CCOC(=O)c1cccc(NC(=O)CSc2nc3cc4ccccc4cc3[nH]2)c1 | i | i | i | i | nt
CCC(C)c1ccc(C(C)NC(=S)NCc2ccc(F)cc2)cc1 (stereo not drawn) | ? | ? | ? | -66.9 | 7.08µM
COc1ccc(S(=O)(=O)N2CCCC(C(=O)N3CCN(c4ccccc4)CC3)C2)cc1Cl (stereo not drawn) | i | 35µM | ? | i | ?
CCOC(=O)c1c(-c2ccccc2)csc1NC(=S)N(CC)CC | ? | ? | i | i | ?
CCOC(=O)N1CCN(C(=O)C2CCCN(S(=O)(=O)c3cc(C)ccc3OC)C2)CC1 (stereo not drawn) | i | nt | i | i | i
O=C1C2C3C=CC(C3)C2C(=O)N1c1ccc(Cc2ccncc2)cc1 (stereo not drawn) | ? | i | i | -66.5 | i
Cc1ccc(-c2nnc(Nc3ccc(O)cc3)c3ccccc23)cc1S(=O)(=O)N1CCOCC1 | nt | ? | ? | -88.3 | nt
CCOC(=O)c1c(-c2ccccc2)csc1NC(=O)c1nc(S(=O)(=O)CC)ncc1Cl | ? | 14µM | i | -98 | nt
O=C(CC1C[C@H](C(=O)N2CCCCC2)[C@@]2(CCc3ccccc3)c3[nH]c4ccccc4c3CCN2C1=O)NCc1ccco1 (stereo partly drawn) | nt | i | nt | i | i
O=C(/C=C/c1ccc(O)cc1)c1ccccc1O | nt | i | nt | nt | nt

Screening results as filed in PubChem BioAssay.
